We go through 11 compounds from PubChem BioAssay.

Test [1] relates to Human papillomavirus type 1a protein E7 (residues 44-93). Kind of test: small molecules binding HPV E7 44-93 – biochemical, small-molecule microarray, residues 44-93, 635 nm fluorescence, primary screen (AID 1108).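 Further: E7 fragment applied at 1 µg/mL in TBST for 1 h at 4 C; score combines spot fluorescence with its signal to noise ratio.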 The following applies: fluorescence 635 nm, higher = more signal.
Test [2] is described as follows: hepatitis C replication reporter changes, two-sided – Huh7 cells, luciferase reporter, HCV replication inhibitor project, primary screen (AID 1109).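 Further: huh7 hepatoma cells harbouring a luciferase neomycin HCV replicon reporter; luciferase luminescence as measure of HCV replicon replication; test concentration not given here.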 To be noted: Huh7 HCV replicon luciferase reporter, 48 h; higher = more signal. (In general: In a reporter assay the amount or activity of a reporter protein is the signal.)
Test [3] addresses Left-right determination factor 2 (Homo sapiens) (UniProt O00292). Kind of test: small molecules binding LEFTY2 protein – biochemical, small-molecule microarray, 635 nm fluorescence scan, primary screen (AID 1110). To be noted: higher = more signal.
Test [4] has as its target Calmodulin-1 (Homo sapiens) (UniProt P0DP23). Kind of test: small molecules binding calmodulin-1 with EGTA – biochemical, small-molecule microarray, Cy5-labelled CALM1, profiling panel (AID 1111).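 Further: labelled calmodulin applied in Tris saline Tween buffer holding calcium plus EGTA and DTT.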 To be noted: Cy5-CALM1 binding fluorescence, higher = more signal.
For test [5] the target is unchanged. Kind of test: small molecules binding Ca-loaded calmodulin-1 – biochemical, small-molecule microarray, Cy5-labelled CALM1, plus calcium, artefact control for SMM control-protein annotation, profiling panel (AID 1112).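 Further: score merges spot fluorescence with signal to noise from triplicate slides.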 The following applies: Cy5-CALM1 binding fluorescence, higher = more signal.
Test [6] in a line: probe aWnt5a binding to arrayed compounds – biochemical, biotinylated probe, 635/667 nm fluorescence, primary screen (AID 1113).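 Further: score merges 667 nm fluorescence intensity with signal-to-noise per printed feature.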 The following applies: small-molecule microarray, higher = more signal.
Test [7] can be described thus: probe aShh binding to arrayed compounds – biochemical, biotinylated probe, 635/667 nm fluorescence, primary screen (AID 1114).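 Further: probe is biotin-labelled aShh protein from a stem cell growth factor screen; measures binding of labelled protein to compounds printed on the slide; score merges feature fluorescence at 667 nm with signal-to-noise.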 The following applies: small-molecule microarray, higher = more signal.
Test [8] in a line: probe aNog binding to arrayed compounds – biochemical, biotinylated probe, 635/667 nm fluorescence, primary screen (AID 1115).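 Further: probe is biotinylated aNog protein used at 0.15 µg/mL for 1 h at 4 C; z-score combines 667 nm fluorescence of each spot with its signal to noise.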 The following applies: small-molecule microarray, higher = more signal.
The target of test [9] is Torsin-1A-interacting protein 1 (Homo sapiens) (UniProt Q5JTV8). Kind of test: compound microarray binding of lysate hLAP1 – cell lysate, small-molecule microarray, COS7 lysate, 635/667 nm fluorescence, primary screen (AID 1116). To be noted: 635 nm fluorescence, higher = more signal.
The target of test [10] is Alpha-bungarotoxin (Bungarus multicinctus) (UniProt P60615). Kind of test: compounds binding labelled alpha-BTX control protein – biochemical, small-molecule microarray, Alexa647 label, 635/667 nm fluorescence, artefact control for SMM control protein annotation, profiling panel (AID 1117). To be noted: alpha-BTX-A647 binding fluorescence, higher = more signal.
Sequence of Alpha-bungarotoxin (Bungarus multicinctus) (P60615 whole entry, looked up): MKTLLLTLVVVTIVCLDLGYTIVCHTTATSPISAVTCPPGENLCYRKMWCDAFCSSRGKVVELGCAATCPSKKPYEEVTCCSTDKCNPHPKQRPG

Sequence of Left-right determination factor 2 (Homo sapiens) (O00292 whole entry, looked up): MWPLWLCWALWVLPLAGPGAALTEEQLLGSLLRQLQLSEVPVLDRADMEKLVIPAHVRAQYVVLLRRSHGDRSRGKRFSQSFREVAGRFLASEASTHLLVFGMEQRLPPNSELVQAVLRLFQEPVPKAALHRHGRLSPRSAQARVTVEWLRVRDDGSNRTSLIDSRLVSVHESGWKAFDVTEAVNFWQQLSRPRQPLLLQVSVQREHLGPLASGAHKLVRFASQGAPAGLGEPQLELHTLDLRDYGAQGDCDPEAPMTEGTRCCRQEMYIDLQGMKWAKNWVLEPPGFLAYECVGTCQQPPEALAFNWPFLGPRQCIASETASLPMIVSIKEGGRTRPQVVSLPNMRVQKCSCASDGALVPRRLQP
Sequence of Torsin-1A-interacting protein 1 (Homo sapiens) (Q5JTV8 whole entry, looked up): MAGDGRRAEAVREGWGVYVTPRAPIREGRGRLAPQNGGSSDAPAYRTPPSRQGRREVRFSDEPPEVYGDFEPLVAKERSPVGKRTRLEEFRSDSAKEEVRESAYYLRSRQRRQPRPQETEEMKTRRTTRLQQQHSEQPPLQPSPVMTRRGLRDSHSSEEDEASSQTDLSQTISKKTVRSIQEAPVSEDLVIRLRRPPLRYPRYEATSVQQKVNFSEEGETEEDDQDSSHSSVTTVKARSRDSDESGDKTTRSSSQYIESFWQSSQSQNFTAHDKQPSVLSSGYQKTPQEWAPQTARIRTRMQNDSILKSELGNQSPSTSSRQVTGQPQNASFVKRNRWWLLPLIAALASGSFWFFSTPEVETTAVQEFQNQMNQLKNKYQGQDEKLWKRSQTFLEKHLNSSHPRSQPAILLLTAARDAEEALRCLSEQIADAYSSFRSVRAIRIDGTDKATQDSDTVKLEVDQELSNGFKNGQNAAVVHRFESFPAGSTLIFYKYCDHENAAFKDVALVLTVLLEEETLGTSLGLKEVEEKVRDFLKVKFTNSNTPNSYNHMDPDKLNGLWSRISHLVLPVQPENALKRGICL

For the compound `O=C1C2C=CC(C(O)C(c3ccccc3)c3ccccc3)N(Nc3ccccc3F)C2C(=O)N1c1ccccc1` (stereo not given), the composite z-score in [1] was found to be 1.45; in test [3] it was 0.407; in test [4] it was 1.04; in test [5], 0.713; in test [6], 0.0182; in test [7] it was 0.108. Further, the results for the composite z-score in [8], in [9] and in [10] were 0.686, 0.855 and 0.451, respectively. The compound also registered a z-score in test [2] of -0.942.

With `CN(C)CCCCNC(=O)[C@H]1C[C@H]2C(=O)N[C@@H](CCCCN(C)C)C(=O)N2[C@H]1c1ccc(O)cc1`, the composite z-score in test [1] was -1.01; in test [3], 0.435; in test [4], -0.362; in test [5], -0.873; in [6], -0.128; in test [7] it was -0.229. For the same compound, the composite z-score is -0.0446 in test [8], -0.178 in [9] and 0.457 in [10]. In test [2], this compound gave a z-score of 0.448.

On to `CC1C2C(CCCO)=CC(C3C(=O)N(C(N)=O)C(=O)C23)N1Cc1cccc(OC(F)(F)F)c1` (stereo not given), for which the composite z-score was 0.0396 in test [1]; 0.246 in test [3]; 0.366 in test [4]; 0.41 in test [5]; -0.096 in test [6]; 0.13 in [7]. The composite z-score in test [8] turned out to be 0.528; in [9] it was 1.26; in [10] it was 1.32. In addition, the z-score in [2] is -1.07.

Take `CCOC(=O)C1=CC[C@@H](c2ccccc2)N(S(=O)(=O)c2ccc(C)cc2)[C@@H]1C#N`: the composite z-score in [1] is 1.32; in [3], 0.0775; in test [4], 1.2; in test [5] it was 0.325; in [6], 0.0438; in test [7], 0.14. Besides, the composite z-score worked out at 0.404 in test [8], 0.349 in test [9] and 0.786 in test [10]. In addition, in test [2], the z-score was -1.72.

On to `C=CCNC(=O)[C@@H]1[C@H]2C(=O)O[C@H](c3ccccc3)[C@H](c3ccccc3)N2[C@H](c2ccc(O)cc2)[C@@]12C(=O)Nc1ccc(C#CC3=CCCCC3)cc12`, for which the composite z-score stood at 1.44 in test [1]; 0.385 in test [3]; 1.1 in test [4]; 0.683 in [5]; 0.171 in test [6]; 1.85 in [7]. Moreover, the composite z-score in test [8] was found to be 2.03; in [9], 1.58; in test [10] it was 1.9. Moreover, the z-score in [2] is -2.61.

Regarding `O=C(NC1CC1)[C@@H]1c2ccccc2C(=O)N(C2CCCCC2)[C@H]1c1ccc(CO)cc1`, the composite z-score is 0.178 in [1]; 0.0863 in [3]; 0.576 in test [4]; 0.109 in test [5]; -0.176 in test [6]; -0.321 in test [7]. Also, the composite z-score in test [8] was -0.16; in test [9], 0.482; in [10] it was 1.5. Moreover, the z-score in test [2] is -2.14.

Turning to `C=C(/C=C\CNS(=O)(=O)c1ccc(C)cc1)[C@H](O)[C@H]1CCCN1S(=O)(=O)c1ccccc1[N+](=O)[O-]`, the composite z-score in test [1] is -0.251; in [3], 0.318; in [4] it was -0.337; in test [5], -0.477; in [6], -0.0405; in test [7], -0.138. Besides, the composite z-score is -0.219 in test [8], 0.612 in [9] and 0.293 in test [10]. The z-score in test [2] was -3.55.

With `O=C1O[C@H](c2ccccc2)[C@H](c2ccccc2)N2[C@H]1[C@@H](C(=O)O)[C@]1(C(=O)Nc3ccc(C#CC4(O)CCCCCC4)cc31)[C@H]2c1ccccc1OCCO`, the composite z-score in test [1] was found to be 1.11; in test [3] it was 0.39; in [4], 1.99; in test [5], 1.03; in test [6] it was 0.0839; in [7], 0.459. Besides, the values for the composite z-score in test [8], in test [9] and in test [10] were 0.938, 0.727 and 1.95, respectively. Besides, in test [2], the z-score is -2.11.

`C=CC[C@]1(C(=O)NCC(O)CO)N=C(c2ccc(OCCCO)cc2)O[C@H]1c1ccccc1CN=[N+]=[N-]` (stereo not given in full): the composite z-score in test [1] is 0.551; in test [3] it was -0.696; in test [4], 1.34; in [5], 0.262; in test [6], 0.0181; in [7], -0.0146. In addition, the figures for the composite z-score in test [8], in test [9] and in [10] were -0.516, 3.34 and 0.138, respectively. Moreover, the z-score in test [2] is -1.06.

As to `COc1ccc([Si](C)(C)[C@H]2[C@H](CC(=O)N3CCC[C@H]3CO)O[C@@]3(C(=O)N(C)c4ccccc43)[C@@H]2C)cc1`, the composite z-score in [1] was 0.442; in [3], 0.239; in test [4] it was -0.13; in [5], 0.297; in test [6], -0.0721; in test [7] it was -0.0368. The composite z-score in test [8] is -0.0094; in [9] it was 1.13; in test [10] it was 0.557. Further, in test [2], the z-score was -0.812.

In the case of `CC(=O)NCCCC[C@@H]1NC(=O)[C@H]2C[C@@H](C(=O)NCCCCCN)[C@@H](c3ccc(O)cc3)N2C1=O`, the composite z-score in test [1] is 1.36; in [3], 0.777; in test [4], 0.536; in [5], 0.973; in [6], -0.1; in test [7], -0.0211. Further, the composite z-score in test [8] is -0.221; in [9], 0.852; in [10], 0.988. In addition, in [2], the z-score came out at 0.199.
